Test results as given in PubChem BioAssay (Tox21).
Records with an inconclusive call do not appear. Activity calls are given as the source filed them. Calls come from the whole dose curve; as a rule, active = well fitted activation curve with a large enough effect in the signal ratio in the repeat runs (not every such curve was filed as active); inconclusive = weak or mixed curves; inactive = flat fitted curve, though single readings scatter; the % refers to the signal ratio.

assay: qHTS assay to identify small molecule agonists of the TGF-beta/Smad signaling pathway (AID 1346859); settings: SBE-bla HEK293T, TGF-beta/Smad beta-lactamase reporter, 5 h; series mostly up to 76.8 µM
Source text: U.S. Tox21 Program National Center for Advancing Translational Sciences [NCATS] NIH Chemical Genomics Center [NCGC] U.S. Environmental Protection Agency [EPA] National Institutes of Environmental Health Sciences [NIEHS] National Toxicology Program [NTP] U.S. Food and Drug Administration [FDA] Tox21 Assay Overview: Transforming growth factor beta (TGF-beta) superfamily consists of a large number of structurally related dimeric proteins that act as hormones or local mediators in regulating a wide range of biological functions. This superfamily includes TGF-betas themselves, the bone morphogenetic proteins (BMPs) and the activins. These ligands induce oligomerization of serine/threonine receptor kinases and phosphorylate the cytoplasmic signaling molecules of Smad protein family. CellSensor SBE-bla HEK 293T cell line (Life Technologies, Carlsbad, CA), responsive to TGF-beta was used to screen Tox21 10K compound library for identification of agonists/antagonists of the Smad signaling pathway. This cell line contains a beta-lactamase reporter gene under control of the Smad binding element (SBE) stably integrated into HEK 293T cells.
Tox21 Assay Protocol Summary: SBE-bla HEK 293T cells were dispensed at 4,000/well in 6 uL of assay medium into black wall/clear-bottom 1536-well plates using a Multidrop Combi (ThermoFisher Scientific, Waltham, MA) dispenser. After the assay plates were incubated at 37 C and 5% CO2 for an overnight, 23 nL of compounds dissolved in DMSO, positive controls or DMSO only was transferred to the assay plate by a Pintool station (Kalypsys, San Diego, CA). The assay plates were incubated at 37 C and 5% CO2 for 5 hr. One uL of LiveBLAzer B/G FRET substrate (Life Technologies) was added using a Flying Reagent Dispenser (Aurora Discovery, San Diego, CA) and the plates were incubated at room temperature for 2 hr. Fluorescence intensity (405 nm excitation, 460 nm and 530 nm emissions) was measured using an Envision plate reader (PerkinElmer, Shelton, CT).

SMILES	outcome
CCCCCCCC/C=C\CCCCCCCC(=O)OC	inactive
CCn1cc(C(=O)O)c(=O)c2cc(F)c(N3CCNCC3)nc21	inactive
CCCCCCCCCCCC(=O)[O][Sn]([CH2]CCC)([CH2]CCC)[O]C(=O)CCCCCCCCCCC	inactive
CN(C(=O)C(Cl)Cl)c1ccc(OC(=O)c2ccco2)cc1	inactive
CCOC(=O)/C=C/C(=O)O	inactive
Cc1cc(S(=O)(=O)O)ccc1N=Nc1c(O)ccc2ccccc12	inactive
COC(OC)(C(=O)c1ccccc1)c1ccccc1	inactive
Cc1cnc(C)c(C)n1	inactive
CCNC(=O)N1CCN(CCCC(c2ccc(F)cc2)c2ccc(F)cc2)CC1	inactive
CCOC(=N)CC(=O)OCC	inactive
CC1CC(O)CC(C)(C)C1 (stereo not given)	inactive
CC(=O)Nc1ccccc1C	inactive
COC(=O)CC(=O)C(C)(C)C	inactive
O=S1OCCO1	inactive
CC[C@@H]([C@H](C)O)n1ncn(-c2ccc(N3CCN(c4ccc(OC[C@@H]5CO[C@@](Cn6cncn6)(c6ccc(F)cc6F)C5)cc4)CC3)cc2)c1=O	inactive
O=S(=O)(c1ccccc1)c1ccc(Cl)cc1	inactive
O=C(O)c1cccc(O)c1	inactive
Cc1ccccc1N1C(=O)c2cc(S(N)(=O)=O)c(Cl)cc2NC1C (stereo not given)	inactive
CCCCOC(=O)CCS	inactive
CCCCC(CC)C(=O)OCCOCCOCCOCCOC(=O)C(CC)CCCC (stereo not given)	inactive

SMILES	outcome
CC(C)CCCCCOC(=O)CCCCC(=O)OCCCCCC(C)C	inactive
C=CC(=C)CCCC(C)(C)OC(C)=O	inactive
O=C(O)C(Cc1cc(I)c(O)c(I)c1)c1ccccc1 (stereo not given)	inactive
CC(C)OCC1CO1 (stereo not given)	inactive
O=C1NCCN1	inactive
CC(C)(C)CC(C)(C)c1ccc(OCCO)cc1	inactive
CCc1nn(CCCN2CCN(c3cccc(Cl)c3)CC2)c(=O)n1CCOc1ccccc1	inactive
Oc1cc(O)c(Cl)cc1Cl	inactive
ON(Cc1ccccc1)Cc1ccccc1	inactive
NC(=O)N(O)[C@@H]1C=C[C@H](Oc2cccc(Oc3ccc(F)cc3)c2)C1	inactive
CC(=O)Oc1ccc2c(c1)CC[C@@H]1[C@@H]2CC[C@]2(C)[C@@H](O)CC[C@@H]12	inactive
C=CCOC(=O)/C=C\C(=O)OCC=C	inactive
Cc1cc(OI)c(C(C)C)cc1-c1cc(C(C)C)c(OI)cc1C	inactive
COC(=O)c1cc(S(N)(=O)=O)ccc1OC	inactive
Cc1ccc(S)cc1	inactive
Cc1c(C(=O)NN2CCCCC2)nn(-c2ccc(Cl)cc2Cl)c1-c1ccc(Cl)cc1	inactive
O=Cc1c(Cl)cccc1Cl	inactive
Cc1oc(C)c(C(=O)Nc2ccccc2)c1C	inactive
NC(=O)Nc1ccc(Cl)cc1	inactive
COCc1c(C(C)C)nc(C(C)C)c(/C=C/[C@@H](O)C[C@@H](O)CC(=O)O)c1-c1ccc(F)cc1	inactive
